Laboratory results reported in PubChem BioAssay.
This is one part of the list. The source made the active and inactive calls.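 The calls were made as follows, unless noted: active = inhibition above the mean over all tested compounds plus 3 SD, which no compound reached; inactive = the rest.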

Legend:
[1] = system: HIV-1 integrase (multimerization); assay: stimulation of HIV-1 integrase oligomerization – biochemical, TR-FRET, counter-screen for LEDGF/p75 integration inhibitor project (AID 1053131; in the data active = activation above about 8.9%); settings: TR-FRET HIV-1 integrase multimerization, at 7.7 µM, stronger effect = higher value
[2] = compounds disturbing TR-FRET signal readout – biochemical, HIV-1 IN multimerization, artefact control for LEDGF/p75-dependent integration inhibitor project, confirmation (AID 1053135); settings: TR-FRET optical interference counterscreen, at 7.7 µM, stronger effect = higher value;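 also: 0% = integrase with antibodies and DMSO and 100% = antibodies without integrase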
[3] = system: HIV-1 integrase / human LEDGF/p75 complex; assay: blockers of LEDGF/p75-dependent integrase activity – biochemical, TR-FRET, confirmation (AID 1053136; in the data active = inhibition above about 14%); settings: TR-FRET LEDGF/p75-dependent HIV-1 integration, at 3.7 µM, stronger effect = higher value
[4] = target: Glutathione S-transferase omega-1 (Homo sapiens) (UniProt P78417); assay: recombinant GSTO1 blockers, retest – biochemical, fluorescence polarization, triplicate, counter-screen for RBBP9 inhibitor project, confirmation (AID 2176;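 active = inhibition above the primary screen's cutoff, its mean inhibition plus 3 SD, cut at about 35% in these data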;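 also: loss of polarization as inhibitors block binding of rhodamine sulfonate ester activity probe; 0% = GSTO1 with DMSO and 100% = wells lacking GSTO1 enzyme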); settings: recombinant GSTO1, probe fluorescence polarization; at 5.96 µM; stronger effect = higher value
Glutathione S-transferase omega-1 (Homo sapiens), sequence (P78417 whole entry, looked up): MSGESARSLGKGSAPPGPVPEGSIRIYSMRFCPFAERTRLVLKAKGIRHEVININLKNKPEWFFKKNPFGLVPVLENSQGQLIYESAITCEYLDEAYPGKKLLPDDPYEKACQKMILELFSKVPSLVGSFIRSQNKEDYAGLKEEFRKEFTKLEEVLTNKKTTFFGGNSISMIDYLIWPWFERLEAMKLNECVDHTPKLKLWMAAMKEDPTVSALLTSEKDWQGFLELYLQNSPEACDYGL

[5] = target: Protein-arginine deiminase type-4 (Homo sapiens) (UniProt Q9UM07); assay: protein arginine deiminase 4 blockade, retest – biochemical, fluorescence polarization, confirmation (AID 488796;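 active = mean inhibition across replicates above the hit cutoff set by the earlier primary screen, cut at about 15% in these data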;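 also: inhibitors block active-site labeling by the probe so polarization falls; 0% = PAD4 with probe and DMSO and 100% = probe without PAD4 enzyme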); settings: recombinant PAD4, RCA probe fluorescence polarization; at 6.36 µM; stronger effect = higher value
Protein-arginine deiminase type-4 (Homo sapiens), sequence (Q9UM07 whole entry, looked up): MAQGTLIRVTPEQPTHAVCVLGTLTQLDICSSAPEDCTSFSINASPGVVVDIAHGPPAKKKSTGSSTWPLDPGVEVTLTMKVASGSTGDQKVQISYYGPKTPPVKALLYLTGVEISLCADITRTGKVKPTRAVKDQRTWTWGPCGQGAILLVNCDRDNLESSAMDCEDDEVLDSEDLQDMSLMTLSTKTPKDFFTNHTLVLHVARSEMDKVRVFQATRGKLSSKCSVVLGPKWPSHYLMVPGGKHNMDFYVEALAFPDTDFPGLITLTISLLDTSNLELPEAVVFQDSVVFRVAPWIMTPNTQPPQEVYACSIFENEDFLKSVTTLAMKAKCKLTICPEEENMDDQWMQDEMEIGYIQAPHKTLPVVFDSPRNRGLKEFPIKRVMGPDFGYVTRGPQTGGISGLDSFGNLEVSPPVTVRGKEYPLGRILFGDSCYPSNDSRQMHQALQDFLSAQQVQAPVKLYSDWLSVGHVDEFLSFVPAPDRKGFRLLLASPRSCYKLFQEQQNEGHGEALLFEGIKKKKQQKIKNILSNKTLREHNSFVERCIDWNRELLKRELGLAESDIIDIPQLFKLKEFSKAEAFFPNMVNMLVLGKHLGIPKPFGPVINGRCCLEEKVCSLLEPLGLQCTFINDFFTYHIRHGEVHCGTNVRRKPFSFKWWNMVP

[6] = target: Serine protease HTRA1 (Homo sapiens) (UniProt Q92743); assay: confirming inhibition of human HTRA1 – biochemical, fluorescence polarization, confirmation (AID 540248;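 active = mean inhibition over three repeats above a set limit taken from the earlier primary screen, cut at about 37% in these data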;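 also: 0% = HTRA1 with DMSO and 100% = wells lacking HTRA1; inhibitors block probe binding so polarization drops and inhibition rises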); settings: recombinant HTRA1, FP-rhodamine activity-based probe, at 5.96 µM, stronger effect = higher value
[7] = target: (Lyso)-N-acylphosphatidylethanolamine lipase (Mus musculus) (UniProt Q8VD66); assay: mouse ABHD4 hydrolase blockers, triplicate – biochemical, fluorescence polarization, confirmation (AID 720658;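 active = mean inhibition across replicates above the hit cutoff set in the primary screen, cut at about 30% in these data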;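 also: 0% = wild-type ABHD4 with DMSO and 100% = catalytically dead S159A mutant with DMSO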); settings: purified mABHD4, FP-Rh probe fluorescence polarization; at 8.92 µM; stronger effect = higher value
(Lyso)-N-acylphosphatidylethanolamine lipase (Mus musculus), sequence (Q8VD66 whole entry, looked up): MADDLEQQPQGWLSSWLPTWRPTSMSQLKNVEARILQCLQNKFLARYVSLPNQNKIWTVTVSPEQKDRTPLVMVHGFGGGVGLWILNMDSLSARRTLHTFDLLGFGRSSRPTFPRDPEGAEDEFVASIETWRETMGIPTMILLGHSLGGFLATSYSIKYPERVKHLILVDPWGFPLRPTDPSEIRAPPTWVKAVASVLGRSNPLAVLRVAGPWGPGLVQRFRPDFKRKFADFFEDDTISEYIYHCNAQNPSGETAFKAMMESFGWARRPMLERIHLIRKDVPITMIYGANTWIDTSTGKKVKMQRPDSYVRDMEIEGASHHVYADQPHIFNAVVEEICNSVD

[8] = target: Platelet-activating factor acetylhydrolase (Homo sapiens) (UniProt Q13093); assay: inhibition of plasma PAF acetylhydrolase – biochemical, fluorescence polarization, human, confirmation (AID 463230;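 active = mean inhibition of the triplicate above the hit cutoff set for the earlier primary screen, cut at about 25% in these data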;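 also: 0% = enzyme with DMSO and 100% = wells lacking pPAFAH enzyme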); settings: recombinant pPAFAH, FP-Rh probe fluorescence polarization; at 3.39 µM; stronger effect = higher value
Platelet-activating factor acetylhydrolase (Homo sapiens), sequence (Q13093 whole entry, looked up): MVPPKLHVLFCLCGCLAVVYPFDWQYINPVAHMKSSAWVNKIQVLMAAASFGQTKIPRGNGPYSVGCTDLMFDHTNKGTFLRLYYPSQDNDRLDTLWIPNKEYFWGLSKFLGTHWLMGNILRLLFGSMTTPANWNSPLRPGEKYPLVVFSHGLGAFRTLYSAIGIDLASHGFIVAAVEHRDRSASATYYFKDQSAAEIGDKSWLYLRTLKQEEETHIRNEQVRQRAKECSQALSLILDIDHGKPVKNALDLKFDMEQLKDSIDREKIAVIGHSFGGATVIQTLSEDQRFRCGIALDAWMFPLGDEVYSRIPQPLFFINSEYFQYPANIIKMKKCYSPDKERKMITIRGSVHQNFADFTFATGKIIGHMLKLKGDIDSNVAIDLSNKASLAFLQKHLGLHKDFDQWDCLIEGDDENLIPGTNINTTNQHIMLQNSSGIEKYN

[9] = BSA probe fluorescence interference – biochemical, TAMRA-labeled BSA, counter-screen for TCR-CD3 interaction inhibitor project (AID 652035; in the data active = inhibition above about 23%;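 also: 0% = buffer low control and 100% = reference high control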); settings: TAMRA-labeled BSA probe fluorescence counterscreen; at 9.4 µM; stronger effect = higher value
[10] = system: T-cell receptor (TCR)-CD3 interaction, human; assay: blockers of TCR binding to CD3 – biochemical, fluorescence, TAMRA-labeled TCR probe, confirmation (AID 652036; in the data active = inhibition above about 19%); settings: TAMRA-labeled TCR probe fluorescence binding assay; at 9.4 µM; stronger effect = higher value
[11] = reduced OD of T4-infected AddAB+ E. coli – absorbance, E. coli V3065, T4 phage, triplicate, AddAB inhibitor project, confirmation (AID 488942;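 active = mean inhibition above a set limit taken from the earlier primary screen, cut at about 13% in these data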;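 also: higher means less bacterial growth since AddAB block lets phage replicate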); settings: E. coli V3065 expressing H. pylori AddAB, at 11.9 µM, stronger effect = higher value, T4 phage with gene 2 nonsense mutations
[12] = reduced OD of phage-infected RecBCD+ V66 E. coli – absorbance, mutant T4 phage, counter-screen for AddAB inhibitor project (AID 488955;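 active = mean inhibition above the mean of solvent-only control wells plus 3 SD, cut at about 4% in these data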;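 also: optical density read after an 18 h incubation at 37 °C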); settings: OD growth, at 11.9 µM, stronger effect = higher value
[13] = bacterial growth inhibitors – absorbance, counter-screen for AddAB inhibitor project, confirmation (AID 488956; in the data active = inhibition above about 25%); settings: bacterial viability, absorbance (AddAB counterscreen); at 11.9 µM; stronger effect = higher value
[14] = reduced OD of V66 E. coli with T4 gene 2 phage – absorbance, RecBCD inhibitor project, confirmation (AID 651982;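 active = mean inhibition over triplicates exceeding the hit threshold derived in the original primary screen, cut at about 11% in these data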); settings: E. coli V66 + T4 2- phage, growth OD; at 11.9 µM; stronger effect = higher value
[15] = bacterial growth inhibition – absorbance, high throughput, counter-screen for RecBCD inhibitor project (AID 651983; in the data active = inhibition above about 20%;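 also: E. coli strain V66 grown with compound alone and no phage infection; 0% = bacteria with DMSO vehicle only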); settings: E. coli viability, absorbance (OD) growth; at 11.9 µM; stronger effect = higher value
[16] = reduced optical density, T4-challenged addAB+ bacteria – absorbance, E. coli V3065, T4 phage, counter-screen for RecBCD inhibitor project, confirmation (AID 651984;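 active = mean inhibition above the solvent-only control wells' mean plus 3 SD, cut at about 22% in these data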;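 also: higher means less bacterial growth from phage killing when AddAB is blocked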); settings: E. coli expressing H. pylori AddAB + T4 phage, OD growth; at 11.9 µM; stronger effect = higher value; gene 2 mutant T4, recBCD-deleted host
[17] = system: Fam108b (Abhd17b) serine hydrolase [Mus musculus]; assay: inhibition of Fam108b (Abhd17b) hydrolase – biochemical, fluorescence polarization, triplicate, counter-screen for RBBP9 inhibitor project, confirmation (AID 1978;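 active = inhibition above a limit from the primary screen, the mean over all compounds plus 3 SD, cut at about 19% in these data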;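 also: 0% = median of active Fam108b wells and 100% = catalytically dead S170A mutant; inhibitors free the probe so polarization falls as inhibition rises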); settings: recombinant Fam108b, FP-Rh probe fluorescence polarization; at 9.51 µM; stronger effect = higher value
[18] = target: Bcl-2-like protein 1 (Homo sapiens) (UniProt Q07817); assay: Bcl-xL BH3-peptide displacement, hit confirmation – biochemical, fluorescence polarization, counter-screen for MCL1 inhibitor project (AID 2166;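 active = inhibition above a cutoff equal to the mean inhibition of all tested compounds plus 3 SD, cut at about 30% in these data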); settings: GST-Bcl-xL / FITC-Bim BH3 peptide FP binding; at 10.9 µM; stronger effect = higher value
Bcl-2-like protein 1 (Homo sapiens), sequence (Q07817 whole entry, looked up): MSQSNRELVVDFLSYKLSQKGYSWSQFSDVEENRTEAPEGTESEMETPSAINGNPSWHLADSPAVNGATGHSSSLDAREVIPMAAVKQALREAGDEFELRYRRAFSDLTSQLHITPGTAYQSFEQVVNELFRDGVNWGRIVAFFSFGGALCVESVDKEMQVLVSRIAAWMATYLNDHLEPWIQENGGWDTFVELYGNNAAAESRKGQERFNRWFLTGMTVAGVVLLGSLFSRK

[19] = target: Induced myeloid leukemia cell differentiation protein Mcl-1 (Homo sapiens) (UniProt Q07820); assay: MCL1-BIM peptide interaction disruptors – biochemical, fluorescence polarization, triplicate, confirmation (AID 2168;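 active = inhibition above the average of all tested compounds plus 3 SD, cut at about 40% in these data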;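 also: 0% = DMSO wells and 100% = unlabeled Bim-BH3 control peptide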); settings: GST-MCL1 / FITC-Bim-BH3 fluorescence polarization; at 10.9 µM; stronger effect = higher value
Induced myeloid leukemia cell differentiation protein Mcl-1 (Homo sapiens), sequence (Q07820 whole entry, looked up): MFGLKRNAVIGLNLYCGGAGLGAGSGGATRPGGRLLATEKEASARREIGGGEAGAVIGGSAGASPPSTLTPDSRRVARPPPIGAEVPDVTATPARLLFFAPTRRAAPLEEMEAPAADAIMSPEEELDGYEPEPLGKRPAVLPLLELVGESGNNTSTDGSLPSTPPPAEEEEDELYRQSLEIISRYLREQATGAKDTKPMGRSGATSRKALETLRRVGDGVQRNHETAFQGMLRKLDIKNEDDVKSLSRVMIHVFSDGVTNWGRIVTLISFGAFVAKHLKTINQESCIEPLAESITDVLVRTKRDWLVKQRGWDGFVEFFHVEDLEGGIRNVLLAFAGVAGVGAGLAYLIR

O=C(O)CCC(=O)Nc1ccc(N2CCOCC2)cc1
inactive: activation [1] 0.12% | inhibition [2] -0.6% | inhibition [3] 1.39%

Cc1ccc(C(=O)N2CCCc3ccccc32)c(Cl)c1
inactive: activation [1] -0.4% | inhibition [2] 2.02% | inhibition [3] 1.35%

O=C(COC(=O)CCC(=O)c1cccs1)NCc1ccco1
inactive: inhibition [2] -58.1%
active: activation [1] 11.5% | inhibition [3] 19.2%

CN(Cc1ccc(F)cc1)C(=O)CN1C(=O)c2ccccc2S1(=O)=O
inactive: activation [1] -1.2% | inhibition [2] 4.33% | inhibition [3] -12.2%

Cc1cc(SCC(=O)NCCN2C(=O)CSC2=O)nc2ccccc12
inactive: activation [1] 0.99% | inhibition [2] -4.97% | inhibition [3] 1.78%

C[C@H]([C@@H](O)[C@@H](O)[C@@H](C)C(C)(C)C)[C@H]1CC[C@H]2C3CC[C@H]4C[C@H](OS(=O)(=O)O)[C@@H](OS(=O)(=O)O)C[C@]4(C)[C@H]3CC[C@]12C (some centres undefined)
active: inhibition [3] 32.4%
inactive: activation [1] -1.87% | inhibition [2] 6.58%

CCc1cc2c(SCC(=O)Nc3ncc(Cl)c(C)c3Cl)ncnc2s1
inactive: activation [1] -0.15% | inhibition [2] 0.78% | inhibition [3] 0.88%

Cc1cc(Oc2ccc(Cl)cc2)nc(SCC(=O)c2ccccc2)n1
inactive: activation [1] -0.31% | inhibition [2] 1.56% | inhibition [3] -0.68%

Oc1c(CN2CCOCC2)ccc(CN2CCOCC2)c1O
inactive: activation [1] -0.48% | inhibition [2] 1.64%
active: inhibition [3] 15.7%

O=C(NC1CCCCC1)N1CCc2[nH]c3ccccc3c2C1
inactive: activation [1] 1.36% | inhibition [2] -6.83% | inhibition [3] 2.35%

C=CCN1C(=O)C(O)(CC(=O)c2ccccn2)c2ccccc21 (centres undefined)
inactive: activation [1] 0.97% | inhibition [2] -4.84% | inhibition [3] 0.38%

COc1ccc(NC(=O)C(NC(C)=O)C(=O)NCc2ccccc2Cl)cc1 (centres undefined)
inactive: activation [1] -0.36% | inhibition [2] 1.86% | inhibition [3] 2.33%

COc1ccccc1-c1cc(C(=O)NCCCn2ccnc2)no1
inactive: activation [1] 1.02% | inhibition [2] -3.78% | inhibition [3] -0.05%

O=C(CN(C(=O)c1csnn1)c1cccc(Cl)c1)NC1CCCC1
inactive: activation [1] -0.52% | inhibition [2] 2.68% | inhibition [3] 3.72%

O=S(=O)(Nc1ccc(O)c2ccccc12)c1ccc(OC(F)(F)F)cc1
active: inhibition [4] 38.2% | inhibition [5] 15%
inactive: activation [1] 1.57% | inhibition [2] -5.75% | inhibition [3] 8.79%

CCCCNC(=O)OC1CC2CC1[C@H]1CCCCN1C2=O (some centres undefined)
inactive: activation [1] -0.71% | inhibition [2] 3.63% | inhibition [3] -1.12%

Clc1cc(NC2CCCCC2)ncn1
inactive: activation [1] -0.3% | inhibition [2] 1.2% | inhibition [3] -4.64%

Clc1ccc(C2=CSC3=Nc4cccc5cccc(c45)N23)cc1
active: inhibition [4] 85.1% | inhibition [7] 37.5% | inhibition [3] 24.5%
inactive: inhibition [5] -2.56% | inhibition [6] 13.7% | activation [1] 2.48% | inhibition [2] -8.94%

Cc1ccc(C(=O)OC(C)CN2CCOCC2)cc1 (centres undefined)
inactive: activation [1] 0.25% | inhibition [2] -1.23% | inhibition [3] -2.32%

CN(C)/C=C/C(=O)c1cnc2sccn2c1=O
inactive: activation [1] 0.96% | inhibition [2] -3.51% | inhibition [3] 1.19%

COC(=O)C1=C(C)N(C)C(=O)NC1c1ccc([N+](=O)[O-])o1 (centres undefined)
inactive: activation [1] 0.76% | inhibition [2] -3.75% | inhibition [3] 0.3%

Cc1cc(=O)oc2c3c(cc(OCC(=O)N[C@H](C(=O)O)c4ccccc4)c12)OC(C)(C)CC3
inactive: activation [1] -0.04% | inhibition [2] 0.3% | inhibition [3] -1.12%

Cc1ccc(N=C2NC(=O)/C(=C/C=C/c3ccco3)S2)cc1C
active: inhibition [8] 31.1% | activation [1] 13.8% | inhibition [3] 45.2%
inactive: inhibition [2] -49.5%

Oc1ccc(N=Cc2sc3ccccc3c2Cl)cc1
inactive: inhibition [4] 12.2% | inhibition [5] 3% | inhibition [9] 13.2% | inhibition [10] 7.56% | inhibition [7] -6.63% | inhibition [2] -37.1%
active: inhibition [6] 50.3% | activation [1] 10.4% | inhibition [3] 55.2%

CN(C)[C@@H]1C(=O)C(C(N)=O)=C(O)[C@@]2(O)C(=O)C3=C(O)c4c(O)ccc(Cl)c4[C@@H](O)[C@H]3C[C@@H]12
active: inhibition [11] 102% | inhibition [12] 100% | inhibition [13] 101% | inhibition [14] 102% | inhibition [15] 104% | inhibition [16] 102%
inactive: inhibition [4] 24.2% | inhibition [8] -0.22% | inhibition [9] -3.91% | inhibition [10] 1.29% | inhibition [7] 17.2% | activation [1] 6.8% | inhibition [2] -24.2% | inhibition [3] 1.42%

C=CCn1c(=S)[nH]c2scc(-c3ccco3)c2c1=O
inactive: inhibition [18] 23.3% | inhibition [19] 37.9% | inhibition [8] 14.1% | activation [1] 4.85% | inhibition [2] -24.4%
active: inhibition [17] 78.1% | inhibition [3] 75.9%

CC(=O)c1nc2ccccc2n1Cc1ccccc1
inactive: activation [1] -0.46% | inhibition [2] 2.34% | inhibition [3] -4.4%
